PubChem BioAssay (Tox21)
Results filed as inconclusive are left out. Active and inactive are the calls of the source. Unless noted, calls come from the whole dose curve; as a rule, active = well fitted curve in the direction sought with a large enough effect in the repeat runs; inconclusive = weak or mixed curves; inactive = no such curve, though single readings can be large; an effect the other way counts as inactive or inconclusive.

Experiments:
[1] = A CellTox Green Cytotoxicity Assay to monitor cytotoxicity in HepG2 cells - 0 hour (AID 1224882); note: % is set by controls: 0 for no effect and ±100 for the full control effect; nearly all actives have a fitted effect of over 35% in size
Summary of the method: (§1)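 First, HepG2 cells (600/well) mixed with reagent were plated; second, after 5 h at 37 C they received compounds via pintool; third, fluorescence was measured at 0 h through 40 h at 8 h intervals.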

[2] = A CellTox Green Cytotoxicity Assay to monitor cytotoxicity in HepG2 cells - 32 hour (AID 1224883); note: nearly all actives have a fitted effect of over 50% in size; note: potency is the fitted concentration of half-maximal effect
Summary of the method: as §1

[3] = A CellTox Green Cytotoxicity Assay to monitor cytotoxicity in HEK293 cells - 8 hour (AID 1224884); note: % is set by controls: 0 for no effect and ±100 for the full control effect; nearly all actives have a fitted effect of over 35% in size
Summary of the method: (§2)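 Dead-cell fluorescence measured kinetically: asymmetric cyanine dye, HEK293, 600 cells/well, 5 h settle, 23 nL cpd/DMSO, 37 C, reads 0–40 h every 8 h.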

[4] = qHTS RealTime-Glo MT Cell Viability Assay in HepG2 cells - 16 hour (AID 1224885); note: % is set by controls: 0 for no effect and ±100 for the full control effect; nearly all actives have a fitted effect of over 50% in size
Summary of the method: (§3)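 Compound treatment began 5 h after plating HepG2 cells (600/well) with NanoLuc luciferase and prosubstrate. Plates stayed at 37 C for 40 h; luminescence was captured at six time points, 0 h through 40 h.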

[5] = A CellTox Green Cytotoxicity Assay to monitor cytotoxicity in HEK293 cells - 16 hour (AID 1224888); note: % is set by controls: 0 for no effect and ±100 for the full control effect; nearly all actives have a fitted effect of over 35% in size
Summary of the method: as §2

[6] = qHTS RealTime-Glo MT Cell Viability Assay in HepG2 cells - 0 hour (AID 1224889); note: % is set by controls: 0 for no effect and ±100 for the full control effect; nearly all actives have a fitted effect of over 50% in size
Summary of the method: as §3

[7] = A CellTox Green Cytotoxicity Assay to monitor cytotoxicity in HepG2 cells - 8 hour (AID 1224890); note: % is set by controls: 0 for no effect and ±100 for the full control effect; nearly all actives have a fitted effect of over 45% in size
Summary of the method: as §1

[8] = qHTS assay to identify small molecule antagonists of the androgen receptor (AR) signaling pathway using the MDA cell line in the presence of 0.5 nM R1881 - cell viability counter screen (AID 1259242); note: % is set by controls: 0 for no effect and ±100 for the full control effect; nearly all actives have a fitted effect of over 45% in size
Summary of the method: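 qHTS format. MDA-kb2 (MMTV-luc, AR/GR responsive) + cpd + 0.5 nM R1881 final, 16 hr 37C/0% CO2 → CellTiter-Fluor 30 min → fluorescence intensity.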

[9] = target: Estrogen receptor (Homo sapiens) (UniProt P03372); test: qHTS assay to identify small molecule antagonists of the estrogen receptor alpha (ER-alpha) signaling pathway using the BG1 cell line in the presence of 0.1 nM 17-beta-estradiol (AID 1259244); note: nearly all actives have a fitted effect of over 50% in size; note: potency is the fitted concentration of half-maximal effect
Summary of the method: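 Reporter is a stably transfected luciferase under four estrogen responsive elements in VM7Luc4E2 cells expressing native full-length ER-alpha; inhibition of 0.1 nM (final) 17beta-estradiol-driven signal over 22 h is read by luminescence.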

[10] = qHTS assay to identify small molecule HDAC inhibitors (AID 1259364);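 note: wild-type HCT-116 cells with endogenous class I/II HDAC activity; top concentration of the series differs between compounds; % is set by controls: 0 for no effect and ±100 for the full control effect; nearly all actives have a fitted effect of over 45% in size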
Summary of the method: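 Quantitative high-throughput format: overnight-seeded HCT-116 cells got compounds for 2 hr at 37C; HDAC-Glo I/II reagent added, 30 min RT, luminescence measured.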

[11] = qHTS assay to identify small molecule HDAC inhibitors - cell viability counter screen (AID 1259365)
Summary of the method: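 Measured quantity is CellTiter-Glo luminescence from wild-type HCT-116 cells after compound incubation of 2hr at 37C, 5% CO2; reagent developed 30min at room temperature.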

[12] = qHTS assay to identify small molecule agonists of the sonic hedgehog signaling (Shh) pathway - cell viability counter screen (AID 1259366); note: nearly all actives have a fitted effect of over 50% in size; note: potency is the fitted concentration of half-maximal effect
Summary of the method: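 In quantitative high-throughput format, 3T3 Gli1-Luc cells were exposed to compounds for 24hr and multiplexed for viability using CellTiter-Fluor, incubated 1hr at 37C before the fluorescence read.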

[13] = qHTS assay to identify small molecule antagonists of the sonic hedgehog signaling (Shh) pathway - cell viability counter screen (AID 1259367); note: % is set by controls: 0 for no effect and ±100 for the full control effect; nearly all actives have a fitted effect of over 55% in size
Summary of the method: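 Conditioned medium drove Shh signaling in 3T3 Gli1-Luc cells exposed to compounds at 37C and 5% CO2. Viability was determined from CellTiter-Fluor fluorescence, with reagent incubated 1 hr after 23 hr of treatment.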

[14] = qHTS assay to identify small molecule agonists of the sonic hedgehog signaling (Shh) pathway (AID 1259368; calls by dose curve;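 note: NIH/3T3-derived 3T3Gli1-Luc cells carrying a stable Gli1-driven firefly luciferase reporter; series mostly up to about 92 µM; % is set by controls: 0 for no effect and ±100 for the full control effect; nearly all actives have a fitted effect of over 15% in size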)
Summary of the method: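 Quantitative high-throughput format using a Gli1-driven firefly luciferase reporter line derived from NIH/3T3 cells. After a 24 hr compound treatment at 37 C and 5% CO2, luminescence reported Gli1 response element activity.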

[15] = qHTS RealTime-Glo MT Cell Viability Assay in HEK293 cells - 8 hour (AID 1224887)
Summary of the method: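 600 HEK293 cells per well, dispensed already mixed with RealTime-Glo MT reagents. Compound dosing came 5 h later. The same wells were read for luminescence at 0, 8, 16, 24, 32 and 40 h of exposure at 37 C.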

[16] = qHTS assay to identify small molecule antagonists of the estrogen receptor alpha (ER-alpha) signaling pathway using the BG1 cell line in the presence of 0.1 nM 17-beta-estradiol - cell viability counter screen (AID 1259241); note: % is set by controls: 0 for no effect and ±100 for the full control effect; nearly all actives have a fitted effect of over 40% in size
Summary of the method: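 In this screen, hormone-deprived VM7Luc4E2 cells were seeded at 4,000 per well, dosed with compound and 0.1 nM estradiol final, and incubated 22 hr at 37C and 5% CO2; fluorogenic live-cell protease signal reported viability.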

[17] = qHTS assay to identify small molecule phospholipidosis (PLD) inducers (AID 1259344; active = well fitted curve in the direction sought with a large enough effect; an effect the other way counts as inactive or inconclusive; note: % is set by controls: 0 for no effect and ±100 for the full control effect)
Summary of the method: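 After 4 h attachment on collagen I, HepG2 cells were dosed with compound alongside LipidTOX Red, kept 24 h at 37 C, fixed, and imaged for lamellar phospholipid pits.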

[18] = qHTS RealTime-Glo MT Cell Viability Assay in HEK293 cells - 24 hour (AID 1224886); note: nearly all actives have a fitted effect of over 50% in size; note: potency is the fitted concentration of half-maximal effect
Summary of the method: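 Quantitative high-throughput screen of the Tox21 10K library in HEK293: cells and RealTime-Glo reagents plated together, compound added at 5 h, luminescence monitored through 40 h at 37 C.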

[19] = qHTS assay to identify small molecule antagonists of the sonic hedgehog signaling (Shh) pathway (AID 1259369; calls by dose curve; note: nearly all actives have a fitted effect of over 45% in size; note: potency is the fitted concentration of half-maximal effect)
Summary of the method: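 Stable Gli1-Luc reporter NIH/3T3 clone; quantitative HTS in stimulated mode with conditioned medium. Luminescence measured after 24hr compound treatment at 37 C.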

[20] = target: Androgen receptor (Homo sapiens) (UniProt P10275); test: qHTS assay to identify small molecule antagonists of the androgen receptor (AR) signaling pathway using the MDA cell line in the presence of 0.5 nM R1881 (AID 1259243)
Summary of the method: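 Antagonist mode quantitative HTS in MDA-kb2 MMTV-luciferase cells, agonist R1881 at 0.5 nM final, 16 hr exposure at 37C and 0% CO2, luminescent detection.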

Chain of Estrogen receptor (Homo sapiens) (P03372 whole entry, looked up): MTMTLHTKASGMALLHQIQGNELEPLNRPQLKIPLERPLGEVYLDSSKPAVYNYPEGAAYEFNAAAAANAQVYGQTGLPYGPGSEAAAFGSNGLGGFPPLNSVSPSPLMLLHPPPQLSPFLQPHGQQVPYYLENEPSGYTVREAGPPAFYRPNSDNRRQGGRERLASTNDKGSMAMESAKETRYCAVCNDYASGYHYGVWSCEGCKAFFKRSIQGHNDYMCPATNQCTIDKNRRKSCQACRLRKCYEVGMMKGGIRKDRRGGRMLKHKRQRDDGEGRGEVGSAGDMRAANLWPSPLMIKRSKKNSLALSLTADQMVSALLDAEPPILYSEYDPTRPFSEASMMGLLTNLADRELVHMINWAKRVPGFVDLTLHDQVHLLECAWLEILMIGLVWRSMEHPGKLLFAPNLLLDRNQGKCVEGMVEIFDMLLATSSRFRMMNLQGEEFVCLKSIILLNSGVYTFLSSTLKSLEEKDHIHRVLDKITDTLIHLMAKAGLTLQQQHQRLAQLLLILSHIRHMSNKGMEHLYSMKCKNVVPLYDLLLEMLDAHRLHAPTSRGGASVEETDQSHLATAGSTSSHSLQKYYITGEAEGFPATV
Chain of Androgen receptor (Homo sapiens) (P10275 whole entry, looked up): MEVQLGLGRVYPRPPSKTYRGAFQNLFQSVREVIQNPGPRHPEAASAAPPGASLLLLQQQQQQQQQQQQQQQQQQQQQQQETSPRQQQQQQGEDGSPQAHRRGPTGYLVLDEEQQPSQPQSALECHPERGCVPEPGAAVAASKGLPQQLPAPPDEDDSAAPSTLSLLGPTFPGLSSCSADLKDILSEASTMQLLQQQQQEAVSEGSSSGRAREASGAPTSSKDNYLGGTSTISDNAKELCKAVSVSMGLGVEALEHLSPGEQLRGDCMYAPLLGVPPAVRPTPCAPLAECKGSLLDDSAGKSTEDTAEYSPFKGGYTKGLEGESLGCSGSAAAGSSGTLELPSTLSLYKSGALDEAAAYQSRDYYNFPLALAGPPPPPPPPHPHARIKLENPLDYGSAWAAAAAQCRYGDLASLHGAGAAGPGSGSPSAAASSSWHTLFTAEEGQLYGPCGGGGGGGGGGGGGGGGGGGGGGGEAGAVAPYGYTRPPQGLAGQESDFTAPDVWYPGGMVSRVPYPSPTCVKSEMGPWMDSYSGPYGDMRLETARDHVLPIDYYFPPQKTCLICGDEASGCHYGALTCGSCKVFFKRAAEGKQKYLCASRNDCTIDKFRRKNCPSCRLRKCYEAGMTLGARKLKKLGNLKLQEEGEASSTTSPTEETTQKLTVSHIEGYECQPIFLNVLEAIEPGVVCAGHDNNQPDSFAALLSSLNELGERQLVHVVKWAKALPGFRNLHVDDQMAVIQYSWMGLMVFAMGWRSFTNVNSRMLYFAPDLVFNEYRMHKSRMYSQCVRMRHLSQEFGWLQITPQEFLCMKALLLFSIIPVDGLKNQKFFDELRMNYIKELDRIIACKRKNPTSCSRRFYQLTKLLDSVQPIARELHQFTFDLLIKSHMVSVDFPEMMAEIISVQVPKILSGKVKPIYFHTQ

CC(C)Cc1ccc(C(C)C(=O)OCc2ccccn2)cc1 (stereo unspecified)
inactive: Potency [1] | Potency [2] | Potency [3] | Potency [4] | Potency [5] | Potency [6] | Potency [7] | Potency [8] | Potency [9] | Potency [10] | Potency [11] | Potency [12] | Potency [13] | outcome [14]

C[N+]1(CC2COC(c3ccccc3)(C3CCCCC3)O2)CCCCC1 (stereo unspecified)
inactive: Potency [1] | Potency [2] | Potency [3] | Potency [4] | Potency [15] | Potency [6] | Potency [7] | Potency [16] | Potency [8] | Potency [9] | Potency [17] | Potency [10] | Potency [11] | Potency [12] | Potency [13] | outcome [14]

Clc1ccc(Cn2c(CN3CCCC3)nc3ccccc32)cc1
inactive: Potency [1] | Potency [2] | Potency [3] | Potency [4] | Potency [5] | Potency [6] | Potency [7] | Potency [16] | Potency [8] | Potency [10] | Potency [11] | Potency [12] | Potency [13] | outcome [14]

CCOC(=O)NCCOc1ccc(Oc2ccccc2)cc1
inactive: Potency [1] | Potency [2] | Potency [3] | Potency [4] | Potency [5] | Potency [6] | Potency [7] | Potency [16] | Potency [10] | Potency [11] | Potency [12] | Potency [13] | outcome [14]
active: Potency [18] 21.9 µM | Potency [9] 43.3 µM

Brc1c2ccccc2cc2ccccc12
inactive: Potency [1] | Potency [2] | Potency [3] | Potency [4] | Potency [5] | Potency [6] | Potency [7] | Potency [8] | Potency [9] | Potency [10] | Potency [11] | Potency [12] | Potency [13] | outcome [14] | Potency [19]

O=C(OCCCCCCOC(=O)c1ccccc1)c1ccccc1
active: Potency [19] 27.3 µM
inactive: Potency [1] | Potency [2] | Potency [3] | Potency [4] | Potency [6] | Potency [7] | Potency [16] | Potency [8] | Potency [9] | Potency [10] | Potency [11] | Potency [12] | outcome [14]

CC(C)(O)c1ccc(CNC(=O)c2cccnc2Oc2ccc(F)cc2)cc1
active: Potency [19] 0.273 µM
inactive: Potency [1] | Potency [2] | Potency [3] | Potency [4] | Potency [15] | Potency [5] | Potency [6] | Potency [7] | Potency [16] | Potency [8] | Potency [10] | Potency [11] | Potency [12] | Potency [13] | outcome [14]

CCCCC(CC)CN1C(=O)C2C3C=CC(C3)C2C1=O (stereo unspecified)
inactive: Potency [1] | Potency [2] | Potency [3] | Potency [4] | Potency [6] | Potency [7] | Potency [16] | Potency [8] | Potency [10] | Potency [11] | Potency [12] | outcome [14]

O=C(CS)Nc1ccccc1
inactive: Potency [1] | Potency [2] | Potency [3] | Potency [18] | Potency [15] | Potency [5] | Potency [6] | Potency [7] | Potency [16] | Potency [8] | Potency [9] | PLD induction [17] 0.942% [at 7.66 µM] | Potency [10] | Potency [11] | Potency [12] | Potency [13] | outcome [14] | Potency [19]

COc1cc(Cl)c(OC)cc1N
inactive: Potency [1] | Potency [2] | Potency [3] | Potency [4] | Potency [18] | Potency [6] | Potency [7] | Potency [16] | Potency [8] | Potency [10] | Potency [11] | Potency [12] | Potency [13] | outcome [14]

Cc1cccc(C)c1OCC(=O)N[C@@H](Cc1ccccc1)[C@@H](O)C[C@H](Cc1ccccc1)NC(=O)[C@H](C(C)C)N1CCCNC1=O
inactive: Potency [1] | Potency [2] | Potency [3] | Potency [4] | Potency [5] | Potency [6] | Potency [7] | Potency [8] | Potency [10] | Potency [11] | outcome [14]
active: Potency [18] 23.9 µM | Potency [20] 23.7 µM | Potency [12] 15 µM | Potency [19] 29.8 µM

CNCCCN1c2ccccc2CCc2ccccc21
inactive: Potency [1] | Potency [3] | Potency [4] | Potency [15] | Potency [5] | Potency [6] | Potency [16] | Potency [9] | Potency [10] | Potency [11] | outcome [14]
active: Potency [2] 26.8 µM | Potency [19] 5.96 µM

CCCCNc1ccc(C(=O)OCCOCCOCCOCCOCCOCCOCCOCCOCCOC)cc1
active: Potency [9] 8.41 µM
inactive: Potency [1] | Potency [2] | Potency [3] | Potency [4] | Potency [15] | Potency [5] | Potency [6] | Potency [7] | Potency [16] | Potency [8] | Potency [10] | Potency [11] | Potency [12] | outcome [14]

COc1ccc(C(=O)Nc2nc3ccccc3c(NCc3ccccc3)c2C#N)cc1
active: Potency [9] 10.9 µM
inactive: Potency [1] | Potency [2] | Potency [3] | Potency [18] | Potency [15] | Potency [5] | Potency [6] | Potency [7] | Potency [16] | Potency [8] | Potency [10] | Potency [11] | outcome [14]

CCCCCCCCCOS(=O)(=O)O
inactive: Potency [1] | Potency [2] | Potency [3] | Potency [18] | Potency [15] | Potency [5] | Potency [6] | Potency [7] | Potency [16] | Potency [8] | Potency [9] | Potency [10] | Potency [11] | Potency [12] | Potency [13] | outcome [14]
